# This is part of a sample that, as a whole, favours compounds with a hit. Of some 79,000 tested, about 15% had one in any assay. Unmarked numbers belong to inactive results. Active and inactive are the calls of the source. Rule as the data show it: active = growth inhibition above about 70%; inactive = the rest.
# Experiments:
# [1] = NCI Yeast Anticancer Drug Screen. Data for the rad50 strain (AID 155);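 also: 0% = growth of vehicle-only cultures of the same strain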; conditions: S. cerevisiae rad50 strain growth inhibition, active compounds read high
# Outline: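 Vehicle-treated cultures provide the reference for the growth inhibition reported for compound-exposed, repair-deficient yeast.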
# [2] = NCI Yeast Anticancer Drug Screen. Data for the mec2-1 strain (AID 157); conditions: S. cerevisiae mec2-1 strain, active compounds read high
# Outline: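 Vehicle-treated cultures served as reference for growth inhibition of compound-exposed mec2-1 yeast.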
# [3] = NCI Yeast Anticancer Drug Screen. Data for the sgs1 mgt1 strain (AID 161);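 also: 0% = growth of cultures given vehicle only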; conditions: S. cerevisiae sgs1 mgt1 strain, active compounds read high
# Outline: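 Read-out: growth inhibition vs vehicle controls. Cells: mutant yeast strain deficient in DNA damage repair.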
# [4] = NCI Yeast Anticancer Drug Screen. Data for the cln2 rad14 strain (AID 165);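 also: 0% = growth equal to vehicle treated cultures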; conditions: S. cerevisiae cln2 rad14 strain, active compounds read high
# Outline: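 Each compound was tested on cln2 rad14 yeast. Inhibition of growth was calculated against vehicle-exposed controls.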
# [5] = NCI Yeast Anticancer Drug Screen. Data for the bub3 strain (AID 167); conditions: S. cerevisiae bub3 mutant strain, active compounds read high
# Outline: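 Mutant yeast screening strain plus compound; vehicle-treated cultures serve as the 0% inhibition reference.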
# [6] = NCI Yeast Anticancer Drug Screen. Data for the mlh1 rad18 strain (AID 175); conditions: S. cerevisiae mlh1 rad18 strain growth inhibition, active compounds read high
# Outline: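 Vehicle-treated cultures served as the reference for growth inhibition in a yeast strain carrying DNA damage repair alterations exposed to each compound.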
# [7] = at 5.0 µM (retest, dose inferred, filed as 0.5)
# [8] = at 50.0 µM (retest, dose inferred, filed as 5.0)
SMILES,"growth inhibition [1, 7]","growth inhibition [1, 8]",growth inhibition ([1]; at 50.0 µM),"growth inhibition [2, 7]","growth inhibition [2, 8]",growth inhibition ([2]; at 50.0 µM),"growth inhibition [3, 7]","growth inhibition [3, 8]",growth inhibition ([3]; at 50.0 µM),"growth inhibition [4, 7]","growth inhibition [4, 8]",growth inhibition ([4]; at 50.0 µM),"growth inhibition [5, 7]","growth inhibition [5, 8]",growth inhibition ([5]; at 50.0 µM),"growth inhibition [6, 7]","growth inhibition [6, 8]",growth inhibition ([6]; at 50.0 µM)
CCOC(=O)C1C(c2cccc(OC)c2O)c2cc3c(cc2OC1(C)N1CCCC1)OCO3 (centres undefined),-3%,21%,31.2%,1%,15%,16.4%,-2%,39%,34.5%,-5%,-4%,2.55%,1%,25%,24.9%,-4%,27%,50.5%
O=C(O)/C(=C\c1ccc(Cl)cc1)c1ccc(C(F)(F)F)cc1[N+](=O)[O-],11%,76% (active),94.1% (active),8%,90% (active),97.5% (active),0%,91% (active),96% (active),21%,84% (active),97.6% (active),18%,84% (active),96.8% (active),25%,93% (active),98.2% (active)
CCN(CC)C(=O)CCCC1CCCCC1,1%,23%,45.6%,-3%,4%,13.2%,0%,20%,66.5%,0%,11%,-9%,6%,25%,44%,1%,7%,26.9%

# From PubChem BioAssay (NCI)
